# GPR151 ag: activators of human GPR151, primary screen, cell-based, PathHunter beta-arrestin, luminescence; 650,000 compounds, 1% hits; activation, % at 11.2 µM; PathHunter beta-arrestin GPR151 cells; AID 1508602, 2020; G-protein coupled receptor 151 (Homo sapiens), Q8TDV0; in the data active means activation above about 4.9%
# Target sequence (Q8TDV0 whole entry, looked up): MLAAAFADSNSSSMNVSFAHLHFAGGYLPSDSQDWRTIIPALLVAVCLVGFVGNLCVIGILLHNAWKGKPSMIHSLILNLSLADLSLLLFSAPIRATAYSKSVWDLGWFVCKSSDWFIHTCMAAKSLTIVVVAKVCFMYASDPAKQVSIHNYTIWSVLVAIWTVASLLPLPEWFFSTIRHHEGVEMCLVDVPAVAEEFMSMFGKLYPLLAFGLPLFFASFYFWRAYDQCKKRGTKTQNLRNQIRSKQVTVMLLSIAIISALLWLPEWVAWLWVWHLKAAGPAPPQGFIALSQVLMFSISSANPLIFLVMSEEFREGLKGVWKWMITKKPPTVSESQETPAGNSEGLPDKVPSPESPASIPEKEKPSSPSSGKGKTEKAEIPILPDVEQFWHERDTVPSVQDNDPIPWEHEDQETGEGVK
# TEAD-YAP block: TEAD-YAP interaction inhibition, primary screen, TEAD-YAP interaction inhibitor project, luminescence, HEK-TIYL cells; inhibition, % at 9.12 µM; 640,000 compounds, 1.4% hits; TEAD-Gal4/YAP UAS-luciferase luminescence; in the data active means inhibition above about 32%
# MITF inh: MITF inhibitors, primary screen, biochemical, AlphaScreen, human. inhibition, % at 2.6 µM. 650,000 compounds, 0.91% hits. AID 1259374, 2018. AlphaScreen MITF homodimerization, bead proximity signal. Microphthalmia-associated transcription factor (Homo sapiens), O75030; in the data active means inhibition above about 50%
# FBW7 act: FBW7 E3 ligase activators, primary screen, biochemical, AlphaScreen, human; F-box/WD repeat-containing protein 7 (Homo sapiens), Q969H0; AlphaScreen FBW7–phospho-cyclin E peptide binding, activator screen; normalized activity (activation), % at 26.1 µM; 650,000 compounds, 0.13% hits; in the data active means normalized activity above about 1.9%;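 further: purified mutant Fbw7 with reduced substrate affinity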
# A number is an active result; - = inactive. Only some compounds are listed: those with a hit (about 3.5% of all), similar ones and a draw of the others.
SMILES,GPR151 ag,TEAD-YAP block,MITF inh,FBW7 act
O=c1[nH]c(-c2ccccc2O)nc2sc3c(c12)CCCC3,-,-,-,-
c1ccc(CN2CCC(Nc3nc(Nc4ccc(-n5ccnc5)cc4)nc4c3ncn4-c3ccsc3)CC2)cc1,-,42,-,-
c1ccc(-c2cc(N3CCc4ccccc4C3)nc(-c3ccccn3)n2)nc1,-,69,85,-
Cc1ccnc(NC(c2ccsc2)c2ccc3cccnc3c2O)c1 (centres undefined),-,89,62,-
Oc1c(C=Nc2ccc(Cl)cc2)sc2ccccc12,-,-,-,-
c1cc(Nc2nc(Nc3ccc4c(c3)OCO4)c3[nH]cnc3n2)ncn1,-,-,-,27
COc1cc(CNCCCN(C)C)ccc1OCc1ccc(F)cc1Cl,-,34,-,-
C=CCSc1nnc(NC(=O)c2nc(SC)ncc2Cl)s1,-,-,-,-
COc1ccc(CCNc2nc(Nc3cnccn3)nc3c2ncn3C2CCCCC2)cc1,-,-,-,-
Cc1cccc(CN2CCN(C(=O)CCl)CC2)c1,-,38,-,-
Cc1ccc(S(=O)(=O)N2CCCCC2CCNC(=O)C(=O)NCCc2ccco2)cc1 (centres undefined),-,47.3,-,-
CCOc1ccc(NC(=O)C2=C(C)NC(=O)NC2c2ccc(C)cc2)cc1 (centres undefined),-,33.2,-,-
OCCCNc1cc(-c2ccccn2)nc(-c2ccccn2)n1,-,-,115,-
COc1ccc(OC)c(NS(=O)(=O)c2ccc(C(C)(C)C)cc2)c1,-,-,-,-
CC(C)n1cnc2c(NC3CCN(Cc4ccccc4)CC3)nc(NCc3cccnc3)nc21,-,76,-,-
Cc1nc(CN(C)C(=O)c2cc(COc3ccc4ncccc4c3)on2)cs1,-,37,-,-
COc1ccc(S(=O)(=O)c2cn(C)c3cc(N4CCC(C)CC4)c(F)cc3c2=O)cc1,-,-,-,-
CCOC(=O)c1c(NC(=O)/C=C/C(N)=O)sc2c1CCCC2,-,43,-,-
O=C(/C=C/c1cccs1)N1CCC2(CC1)CC2C(=O)N1CCN(c2ccccc2)CC1 (centres undefined),-,-,-,-
Nc1nccc(-c2ccc3nc(C4COc5ccc(C(=O)NCCc6ccccn6)cc5C4)[nH]c3c2)n1 (centres undefined),-,-,-,9.0
O=C(Cc1ccccc1)n1nc(-c2cccnc2)nc1NCc1ccccc1,-,-,-,-
Cc1ccccc1NC(=O)CSc1ncnc2c1nnn2Cc1ccccc1F,-,-,-,-
CC(=O)C1=C(c2ccc(C(C)(C)C)cc2)N(C(C)=O)n2c(C)nnc2S1,-,39,-,-
Cc1cc(NCc2ccccc2)n2ncnc2n1,-,-,-,-
COc1cccc(C2=CC(c3cc(OC)c(OC)c(OC)c3)n3nnnc3N2)c1 (centres undefined),-,57,-,-
SMILES,GPR151 ag,TEAD-YAP block,MITF inh,FBW7 act
COCCCn1c(C)nnc1SCc1ccccc1,-,-,-,-
Cc1ccc2c(c1)NC(=O)c1cc(NC(=O)c3ccccc3Br)ccc1O2,-,43.9,-,-
COc1cc(Nc2nc3ccc(C(=O)NCc4cccnc4)cc3s2)cc(OC)c1OC,-,42.0,-,-
Oc1ccc(Nc2nc3nonc3nc2Nc2cccc(Br)c2)cc1,-,45.4,-,-
O=C(CSc1nc2ccccc2o1)Nc1ccccc1Cl,-,-,-,-
O=C(c1ccc(-c2nc3ccccc3s2)s1)N1CCCC1,-,89,-,-
COc1ccc(C)cc1NC(=O)N(CCN(C)C)C1CCN(CCc2cccs2)CC1,-,-,-,-
CCOc1cc(CN2CCN(Cc3ccco3)CC2)ccc1OC,-,-,-,-
CCOc1cc(S(=O)(=O)NC2CC(C)(C)NC(C)(C)C2)c(C)cc1C,-,-,-,-
CCc1ccccc1NC(=O)C1(C)CC2c3ccccc3C1c1ccccc12 (centres undefined),-,-,-,-
COc1ccc(NC(=O)CN(c2ccc(C)c(C)c2)S(C)(=O)=O)cc1,-,-,-,-
CC(C)CC1N=C(c2ccc(Cl)cc2)CC(c2cc(Br)ccc2O)N1 (centres undefined),-,-,-,-
COC(=O)c1c(C)oc2c1cc(NS(=O)(=O)c1ccc(OC)cc1)c1ccccc12,-,50.8,-,-
Cc1ccc(Oc2ccc(OCC(=O)NCc3ccco3)cc2)cc1,-,-,-,-
Cc1noc(C)c1-c1cncc(C(=O)NCc2ccccc2)c1,-,-,-,-
CCCNc1cc(C)nc(-c2ccccc2)n1,-,-,-,-
O=C(O)c1ccc(NC2=C/C(=N/S(=O)(=O)c3cccs3)c3ccccc3C2=O)cc1,-,-,-,-
O=C(Nc1nccs1)c1cc(Br)c(Br)s1,-,-,-,-
Cc1ccc(NC(=O)C(=O)NCCN2CCN(C(=O)c3ccc(Br)cc3)CC2)cc1Cl,-,-,-,-
CC1=CC(C)(C)N(C(=O)CCl)c2ccc(C)cc21,-,-,-,-
CC(=O)OCCNc1cc(N2CCCCC2)c2noc3c2c1C(=O)c1ccccc1-3,-,-,57,-
O=C(N/N=C/c1cc(Cl)cc(Br)c1O)c1ccncc1,-,47,98,-
CCOC(=O)c1ccc2c(c1)sc1nc(-c3ccccc3)cn12,-,54,-,-
O=[N+]([O-])c1cccc(S(=O)(=O)NCCc2cn3ccsc3n2)c1,-,-,-,6.2
Cc1c(Cl)cccc1NC(=O)c1cc(S(=O)(=O)NCc2ccco2)ccc1F,-,-,-,2.0
SMILES,GPR151 ag,TEAD-YAP block,MITF inh,FBW7 act
Cc1csc(NC(=O)CCc2c(C)nc3cc(-c4ccccc4)nn3c2C)n1,-,38,-,-
COc1ccccc1/C=C/CN1CCN(Cc2ccccc2)C(CCO)C1 (centres undefined),-,-,-,-
CC(=O)Nc1ccc(Nc2nc(-c3cccc(N)c3)nc3c2ncn3-c2ccccc2)cc1,-,41,-,-
CC(C)(C)c1ccc(Oc2c(C(F)(F)F)oc3c(CN4CCCC4)c(O)ccc3c2=O)cc1,-,36,-,-
CC(C)OCCCNc1ncnc2ccc(Br)cc12,-,46,-,-
COC(=O)C1=NNC2C(=O)N(c3ccccc3OC)C(=O)C12 (centres undefined),-,-,-,-
CNC(=S)NNC(=O)COc1ccc(F)cc1Cl,-,-,-,-
O=C(CN1C(=O)NC2(CCN(Cc3ccccc3)CC2)C1=O)Nc1cccc(F)c1,-,-,-,-
CCCNc1nc(-c2ccc(N3CCOCC3)nc2)nc2c1ncn2Cc1ccc(C(F)(F)F)cc1,-,-,-,-
Cc1ccccc1NC(=O)CSC1=C(C#N)C(c2ccc(F)cc2)CC(=O)N1 (centres undefined),-,-,-,-
C=CCNc1nc2c(c(=O)n(C)c(=O)n2C)n1CCC(C)C,-,33,-,-
COc1ccc(-c2nc(NCCO)c3ncn(C(C)C)c3n2)cc1,-,-,-,-
CCOc1ccc(-c2noc(CCC(=O)NC)n2)cc1OC,-,-,-,-
O=C(CC1(O)C(=O)N(Cc2ccccc2)c2ccccc21)c1ccc(Cl)cc1 (centres undefined),-,-,-,-

# Source: PubChem BioAssay
